Compound activity (PubChem BioAssay)
C diff growth = blocks growth of Clostridium difficile; growth activity, negative = inhibition, % at 16 µg/mL (by protocol); AID 1259249; 0.25% of 86,000 active; Clostridium difficile clinical isolate growth, OD600, 24 h; active compounds read low;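 active means mean growth activity at or below -80% and every replicate also at or below -80%; inconclusive means mean at or below -80% but some replicate above -80%; inactive means mean growth activity above -80%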;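 further: 0% = DMSO wells and -100% = levofloxacin 16 µg/mL wells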
T cruzi growth-1 = T. cruzi proliferation inhibition; T. cruzi beta-gal in NIH3T3, GalScreen luminescence, 90 h; inhibition, % at 8.34 µM; 5.9% of 77,000 active; AID 624255;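 active means mean inhibition above about 93%, with at least 55% of replicates each passing it, limit read from the data, passing the limit was not always enough; inconclusive means only one of those two conditions holds; inactive means neither condition holds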
Pf Dd2 growth = blocks growth of Plasmodium falciparum Dd2 parasites | P. falciparum Dd2 growth, SYBR Green, 72 h; active compounds read low | activity change, % at 10 µM | 2.3% of 94,000 active | AID 1159554; in the data active means activity change below about -80%; inconclusive means no clear call, values can overlap the other calls
T cruzi growth-2 = Trypanosoma cruzi proliferation inhibition; T. cruzi beta-gal in NIH3T3, GalScreen luminescence, 90 h; AID 651739; 72% of 5,600 active; inhibition, % at 8.35 µM; shares compounds with T cruzi growth-1;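 active means mean replicate inhibition above about 95% and at least 55% of replicates individually reaching it, limit read from the data; inconclusive means only one of the two criteria is met; inactive means neither criterion is met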
T cruzi growth-3 = inhibitors of T. cruzi proliferation; AID 651740; T. cruzi beta-gal in NIH3T3, GalScreen luminescence, 90 h; shares compounds with T cruzi growth-1; 21% of 5,600 active; inhibition, % at 2.09 µM;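 active means mean inhibition above about 95%, with at least 55% of replicates also reaching it, limit read from the data; inconclusive means meets just one of the two conditions; inactive means meets neither condition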;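 further: plate controls were neutral control median for no effect and positive control median for full effect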
NIH3T3 tox = NIH/3T3 (mouse) viability loss; shares compounds with T cruzi growth-1; NIH/3T3 viability, CellTiter-Glo ATP luminescence, 90 h; cytotoxicity (signal decrease), % at 8.35 µM; 14% of 5,600 active;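 active means mean signal decrease across replicates above about 35% based on untreated-well scatter, with enough replicates individually passing, limit read from the data; inconclusive means no rule stated though some were filed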;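 further: 0% = median of neutral control wells and 100% = median of positive control wells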
3T3 cytotox 2 = NIH/3T3 (mouse) viability loss; shares compounds with T cruzi growth-1; AID 651744; 56% of 5,600 active; inhibition, % at 24.9 µM; NIH/3T3 viability, CellTiter-Glo ATP luminescence, 90 h;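 active means mean loss of cell viability signal at or above a set limit, and enough replicates individually reaching it; inconclusive means meets only the mean limit or only the replicate share; inactive means meets neither condition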;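 further: 0% = median of neutral control wells and 100% = median of positive control wells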
Numbers without * were called inactive; ? = inconclusive; / = no result given. Sampled rows, rich in hits. Any-hit rate of the full collection: about 6.8%.

SMILES | C diff growth | T cruzi growth-1 | Pf Dd2 growth | T cruzi growth-2 | T cruzi growth-3 | NIH3T3 tox | 3T3 cytotox 2
CC(C)NC(=O)N1[C@H](CO)[C@@H]2c3ccccc3N(C(=O)C3CCCCC3)C[C@@H]21 | 20 | 18 | -11 | / | / | / | /
O=S(=O)(c1ccccc1F)N1C[C@@H]2N[C@H](C1)C2c1ccc(/C=C/c2ccccc2)cc1 (stereo partly specified) | 10 | / | -78 | / | / | / | /
CC(C)C#Cc1ccc([C@@H]2[C@@H](C#N)N(C(=O)CN(C)C)[C@H]2CO)cc1 | -8 | 11 | 4 | / | / | / | /
C[C@@H]1CCCCO[C@@H](CN(C)C(=O)NC2CCCCC2)[C@@H](C)CN([C@H](C)CO)C(=O)c2cc(NS(=O)(=O)c3ccccc3)ccc2O1 | -1 | 80 | -17 | / | / | / | /
COCC(=O)N(C)C[C@@H]1Oc2cc(-c3cccnc3)ccc2S(=O)(=O)N([C@@H](C)CO)C[C@H]1C | 0 | -51 | 17 | / | / | / | /
C[C@H](CO)N1C[C@H](C)[C@@H](CN(C)Cc2ccc(C(=O)O)cc2)OCc2cnnn2CCCC1=O | -14 | / | 21 | / | / | / | /
COc1ccc(C#Cc2cnc3c(c2)C(=O)N([C@H](C)CO)C[C@@H](C)[C@@H](CN(C)C(=O)Nc2cccc(OC)c2)O3)cc1 | 4 | ? | -66 | 110* | 82 | -19 | 13
CCNC(=O)C[C@@H]1CC[C@@H]2[C@H](COc3ccc(NC(=O)Nc4ccccc4F)cc3C(=O)N2C)O1 | 11 | 22 | -40 | / | / | / | /
O=C(C[C@H]1C[C@@H]2c3cc(NS(=O)(=O)c4ccc(F)cc4)ccc3O[C@@H]2[C@H](CO)O1)NCc1ccccc1F | 3 | 11 | -16 | / | / | / | /
CCNC(=O)[C@@H]1[C@@H](CO)[C@@H]2Cn3c(ccc(C4=CCCCC4)c3=O)[C@@H]2N1C(=O)c1cnccn1 | -4 | 82 | -42 | / | / | / | /
C[C@H]1CN([C@@H](C)CO)S(=O)(=O)c2ccc(C#CCN(C)C)cc2O[C@@H]1CN(C)C(=O)C1CC1 | -3 | 111* | -8 | 109* | 99* | 5 | 5
O=C(Nc1cccc(F)c1)N1CCCCN2[C@H](C1)[C@H](c1ccc(C#CC3CC3)cc1)[C@@H]2CO | 35 | 118* | -6 | 110* | 87 | 10 | 11
C[C@@H]1CN([C@@H](C)CO)C(=O)c2cc(NS(=O)(=O)c3ccc(F)cc3)ccc2O[C@H]1CN(C)C(=O)Nc1ccc(F)cc1 | -2 | -24 | 2 | / | / | / | /
C[C@H](CO)N1C[C@H](C)[C@@H](CN(C)Cc2ccc(-c3ccccc3)cc2)Oc2cc(C#CC(C)(C)O)ccc2S1(=O)=O | 2 | 117* | -73 | 95* | 116* | 114* | 104*
Cn1cnc(S(=O)(=O)N2CCCCN3[C@@H](CO)[C@@H](c4ccc(-c5ccccc5)cc4)[C@@H]3C2)c1 | -3 | 114* | 24 | 5 | -12 | -15 | 40*
COc1ccc(S(=O)(=O)Nc2ccc3c(c2)CC(=O)N([C@@H](C)CO)C[C@@H](C)[C@H](CN(C)Cc2ccccc2)O3)cc1 | -5 | 113* | -26 | 108* | 89 | 16 | 23
CCNC(=O)C[C@@H]1CC[C@@H]2[C@@H](COc3ccc(NS(C)(=O)=O)cc3C(=O)N2C)O1 | -2 | -15 | 13 | / | / | / | /
C[C@H](CO)N1C[C@H](C)[C@H](CN(C)C(=O)c2ccc(N3CCN(C)CC3)cc2)OCc2cn(nn2)CCCC1=O | -3 | ? | 11 | -57 | -15 | -16 | -12
C[C@H](CO)N1C[C@H](C)[C@@H](CN(C)C(=O)C2CCCCC2)Oc2ncc(/C=C/c3ccccc3)cc2C1=O | -10 | 113* | -89* | 112* | 68 | -41 | 1
C[C@H]1CN([C@@H](C)CO)C(=O)c2cccc(NC(=O)Nc3ccccc3)c2O[C@@H]1CN(C)S(=O)(=O)c1cn(C)cn1 | -2 | -15 | -10 | / | / | / | /
C[C@@H]1CN([C@H](C)CO)C(=O)c2cc(NC(=O)CCN3CCOCC3)ccc2O[C@@H]1CN(C)C(=O)Nc1ccccc1 | 4 | / | 11 | / | / | / | /
C[C@H]1CN([C@@H](C)CO)C(=O)c2cccc(NC(=O)Nc3ccc4c(c3)OCO4)c2O[C@@H]1CN(C)S(=O)(=O)c1ccccc1 | -6 | 13 | 12 | / | / | / | /
C[C@H](CO)N1C[C@H](C)[C@@H](CN(C)C(=O)Nc2ccc3c(c2)OCO3)Oc2ccc(NC(=O)Cn3cnnn3)cc2CC1=O | -6 | 8 | 25 | / | / | / | /
C[C@H](CO)N1C[C@H](C)[C@H](CN(C)S(=O)(=O)c2cccs2)OCCCC[C@H](C)Oc2ccc(NC(=O)Nc3ccc(C(F)(F)F)cc3)cc2C1=O | -4 | 86 | -28 | / | / | / | /
N#Cc1cccc(-c2ccc([C@H]3[C@H]4CN(S(=O)(=O)c5ccccc5)CCCCN4[C@H]3CO)cc2)c1 | 11 | 58 | 15 | / | / | / | /
SMILES | C diff growth | T cruzi growth-1 | Pf Dd2 growth | T cruzi growth-2 | T cruzi growth-3 | NIH3T3 tox | 3T3 cytotox 2
C[C@H](CO)N1C[C@H](C)[C@H](CN(C)S(=O)(=O)c2cn(C)cn2)Oc2ccc(NS(=O)(=O)c3cn(C)cn3)cc2C1=O | / | 42 | 19 | / | / | / | /
CCN(C[C@@H]1[C@@H](c2ccc(-c3ccccc3)cc2)[C@H](CO)N1C(C)=O)C(C)=O | -7 | ? | -10 | -50 | -12 | -3 | -21
C[C@@H]1CN([C@@H](C)CO)C(=O)c2cc(-c3ccccc3)cnc2O[C@@H]1CN(C)Cc1ccccc1 | 2 | 62 | 8 | / | / | / | /
C[C@H](CO)N1C[C@H](C)[C@H](CN(C)Cc2ccc(Cl)c(Cl)c2)Oc2ccc(NC(=O)Nc3cccc4ccccc34)cc2C1=O | 11 | -4 | 11 | / | / | / | /
O=C(Nc1ccc(F)cc1)N1CCCCN2[C@@H](CO)[C@@H](c3ccc(C#CC4CC4)cc3)[C@@H]2C1 | 52 | 97* | -53 | 98* | 107* | 119* | 106*
C=C[C@@H](OC)[C@H](OC(=O)Nc1ccc(SC)cc1)c1ccc(OCCO)cc1 | 9 | / | / | / | / | / | /
Cc1ccc(S(=O)(=O)N(C)C[C@@H]2OCCCC[C@@H](C)Oc3ccc(NC(=O)Nc4ccc(C(F)(F)F)cc4)cc3C(=O)N([C@H](C)CO)C[C@H]2C)cc1 | 4 | / | -76 | / | / | / | /
CCCNC(=O)N1[C@H](CO)[C@@H](c2ccc(-c3cccc(OC)c3)cc2)[C@@H]1C#N | -2 | 86 | -21 | / | / | / | /
COc1ccc(C#Cc2ccc([C@@H]3[C@@H](CO)N4CCCCN(C(=O)Nc5ccccc5)C[C@@H]34)cc2)cc1 | 6 | 111* | -37 | 83 | 93 | 31 | 102*
Cc1ccc(S(=O)(=O)N(C)C[C@@H]2Oc3ccc(NS(C)(=O)=O)cc3CC(=O)N([C@@H](C)CO)C[C@H]2C)cc1 | -1 | 29 | -60 | / | / | / | /
N#C[C@H]1[C@@H](c2ccccc2-c2ccc(F)cc2)[C@@H](CO)N1C(=O)NC1CCCCC1 | 7 | / | 61 | / | / | / | /
CNC[C@H]1Oc2ccc(NC(=O)NC3CCCCC3)cc2CC(=O)N([C@H](C)CO)C[C@@H]1C | 1 | 5 | 34 | / | / | / | /
O=C(C1CCCC1)N1CC(=O)N2[C@H](CO)[C@@H](c3ccc(Br)cc3)[C@H]2C1 | -1 | / | -3 | / | / | / | /
C[C@@H]1CN([C@@H](C)CO)S(=O)(=O)c2ccc(-c3cccnc3)cc2O[C@@H]1CN(C)Cc1cncnc1 | 2 | 52 | 17 | / | / | / | /
